The full list was thinned out, with hits kept by preference.
L3MBTL1 inh – inhibitors of human L3MBTL1; Q9Y468; AlphaScreen L3MBTL1–H3K9me1 peptide binding; Potency, µM (titrated, usually from 57.1 µM), without a hit: at the top dose activity, negative = inhibition, hits mostly inhibitors; 0.66% of 230,000 active; also: nearly all actives have a fitted effect of over 60% in size
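AlphaScreen proximity signal between nickel-chelate acceptor and streptavidin donor beads (final 10 ug/mL) reports binding of 50 nM L3MBTL1 to 75 nM biotin-H3 K9me1 peptide; complex incubated with compounds 30 min at room temperature; cefsulodin titration as control.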
BLM helicase inh – inhibitors of human Bloom syndrome helicase BLM; P54132; recombinant BLM DNA unwinding, fluorescence dequenching; Potency, µM (series often up to 56.1 µM), inactives show at the top dose activity change, negative = inhibition, most hits filed as inhibitors; 0.2% of 350,000 active;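 also: plate controls were vehicle for no effect and no enzyme for full effect; nearly all actives have a fitted effect of over 35% in size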
TDP1 inh – blocks human tyrosyl-DNA phosphodiesterase 1; Q9NUW8; recombinant TDP1, AlphaScreen DNA substrate cleavage; Potency, µM (doses to about 130 µM), for inactives: top-dose activity change, negative = inhibition, most hits filed as inhibitors; 0.28% of 350,000 active; also: nearly all actives have a fitted effect of over 40% in size
Target sequence (Q9NUW8 whole entry, looked up): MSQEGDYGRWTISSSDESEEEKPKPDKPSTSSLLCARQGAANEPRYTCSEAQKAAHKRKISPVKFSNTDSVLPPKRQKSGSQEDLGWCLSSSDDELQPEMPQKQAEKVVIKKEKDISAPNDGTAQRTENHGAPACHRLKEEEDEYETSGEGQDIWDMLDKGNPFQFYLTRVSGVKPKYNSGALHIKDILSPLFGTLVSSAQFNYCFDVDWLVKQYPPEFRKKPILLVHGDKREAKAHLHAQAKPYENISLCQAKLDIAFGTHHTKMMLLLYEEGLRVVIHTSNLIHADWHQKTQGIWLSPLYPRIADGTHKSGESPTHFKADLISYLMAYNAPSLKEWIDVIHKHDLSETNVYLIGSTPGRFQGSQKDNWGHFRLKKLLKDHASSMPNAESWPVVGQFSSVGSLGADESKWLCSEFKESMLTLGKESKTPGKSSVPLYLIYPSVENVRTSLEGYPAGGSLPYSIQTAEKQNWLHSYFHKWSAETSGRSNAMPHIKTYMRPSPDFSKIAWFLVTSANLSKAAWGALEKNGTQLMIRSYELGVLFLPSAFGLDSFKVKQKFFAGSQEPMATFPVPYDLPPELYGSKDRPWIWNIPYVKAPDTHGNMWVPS
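AlphaScreen read-out: signal falls as enzyme removes the 3' tyrosine-FITC from a 5'-biotinylated DNA oligo (15 nM, 5 min, RT). Enzyme was E. coli-made recombinant Tdp1 at 1 nM, exposed to compound for 15 min beforehand; beads 10 ug/ml, 10 min.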
APE1 inh – blocks human APE1 abasic DNA cleavage; P27695; recombinant APE1, TAMRA/BHQ-2 abasic DNA cleavage fluorescence; Potency, µM (titrated, usually from 65.8 µM), without a hit: top-dose activity change, negative = inhibition, usual class: inhibitors; 0.35% of 350,000 active; AID 2517;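 also: plate controls were vehicle for no effect and reference inhibitor for full effect; nearly all actives have a fitted effect of over 55% in size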
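Enzyme (0.75 nM final) and test compound are incubated 15 min at room temperature before adding 50 nM quenched THF abasic-site duplex. Cleavage dequenches TAMRA, followed at 525/598 nm over three reads one minute apart.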
KDM4E inh – JMJD2E (human) inhibition; JMJD2E catalytic domain, FDH-coupled NADH fluorescence (FDH is formaldehyde dehydrogenase); Potency, µM (doses to about 57.1 µM), for inactives: at the highest dose activity change, negative = inhibition, hits mostly inhibitors; 1.6% of 230,000 active; active = well fitted inhibition curve with a large enough effect, not every such curve was filed as active; inconclusive = small, poorly fitted or top-dose-only effect, or another doubt; inactive = no such curve, though single readings can be large or run the other way;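 also: 0% = wells with enzyme and -100% = buffer wells without enzyme; nearly all actives have a fitted effect of over 50% in size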
RECQ1 inh – RECQ1 (human) helicase inhibition; P46063; RECQ1 DNA unwinding, red fluorescence kinetic read; Potency, µM (series often up to 57.3 µM), without a hit: top-dose activity, negative = inhibition, actives largely listed as inhibitors; 0.54% of 240,000 active; AID 2549;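 also: plate controls were vehicle for no effect and no enzyme for full effect; nearly all actives have a fitted effect of over 30% in size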
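50 nM RECQ1T1 preincubated 15 min with compound in Tris pH 8.0 buffer with MgCl2, DTT, Tween-20 and 2.5 ug/ml poly(dI-dC); started with 200 nM TAMRA/BHQ-2 forked duplex and 2 mM ATP. Unwinding read as fluorescence (525/598 nm), two reads 2 h apart.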
An asterisk follows results filed as active; i = inactive; ? = inconclusive; . = no result given; [ ] = another dose, or the depositor's remark. Unless noted, calls follow the shape of the dose curve; as a rule, active = well fitted curve in the direction sought with a large enough effect; inconclusive = small, poorly fitted or top-dose-only effect, or another doubt; inactive = no such curve, though single readings can be large; an effect the other way counts as inactive or inconclusive. Unless noted, % is scaled to controls: 0 for no effect and ±100 for the full control effect; potency is read from the fitted curve at half-maximal effect.

SMILES | L3MBTL1 inh | BLM helicase inh | TDP1 inh | APE1 inh | KDM4E inh | RECQ1 inh
COc1ccccc1OCCOc1ccc(/C=C2\C(=N)N3N=C(S(C)(=O)=O)SC3=NC2=O)cc1 | . | -11% | . | 21µM* | . | .
Cc1cc(=O)[nH]c(N/N=C/C2=C(N3CCOCC3)C(=C\c3ccc(Cl)cc3)/CC2)n1 | -2% | -3% | 5% | 18% | 28µM* | -1%
CC(C)Cn1c2c(c(O)c(C(=O)Nn3c(Cc4ccccc4)nc4ccccc4c3=O)c1=O)CCCC2 | -5% | -10% | 0% | -1% | ? | -7%
Cc1ccccc1NS(=O)(=O)c1ccc2[nH]cc(C(=O)N(C)Cc3ccco3)c(=O)c2c1 | ? | -2% | . | 35µM* | ? | 32µM*
CCC(=O)Oc1c(C(=O)CC)cc2c(C)cc(=O)oc2c1C | 0% | -6% | 0% | -3% | 3% | -4%
Cc1ccc2cc(N)ccc2n1 | -9% | -2% | 0% | -4% | 32µM* | i
C=CCCN(C(C)C(=O)OC)S(=O)(=O)c1ccccc1Br (centres undefined) | . | -4% | 0% | -6% | . | -11%
CCc1nc(SCC(=O)O)c(C#N)cc1C | . | -3% | 6% | 18% | -15% | i
NC[C@@H]1O[C@H](c2ccccc2)Cc2c1ccc(O)c2O | . | 1% | 12%[56.1 µM] | -4% | 16µM* | -12%
Cc1[nH]c2ccccc2c1/C=N/Nc1ccccn1 | ? | -11% | 5% | -1% | 25µM* | -12%
Cc1ccccc1NCc1ccc(O)c2ncccc12 | ? | -1% | 9% | 1% | 7.1µM* | -6%
COC(=O)c1ccc(C2Nc3c(C)cc(C)cc3C3C=CCC32)cc1 (centres undefined) | . | -3% | 8% | . | . | .
Oc1cc2c(c(Cl)c1O)CCNC[C@H]2c1ccccc1 | . | -7% | 13% | 10% | 13µM* | ?
O=C(N/N=C/c1cc([N+](=O)[O-])ccc1O)C1CC1 | 12% | -3% | 6% | -2% | 28µM* | i
CN(C)S(=O)(=O)c1cccc(NC(=S)Nc2cccc3cnccc23)c1 | -17% | 13µM* | -3% | -5% | 28µM* | i
O=C(CN1C(=O)/C(=C2\SC(=S)N(CCS(=O)(=O)O)C2=O)c2ccccc21)Nc1cccc(Br)c1 | . | -15% | . | 6.7µM* | . | .
O=C(COc1ccc(Cl)cc1)NCc1n[nH]c(=O)c2ccccc12 | 7% | . | 56µM* | 8% | . | .
Cc1cc(C(=O)N/N=C/c2ccc([N+](=O)[O-])s2)n[nH]1 | -14% | -7% | -3% | -5% | -9% | -9%
CCc1ccc(S(=O)(=O)/N=C2/C=C(Sc3ncn[nH]3)C(=O)c3ccccc32)cc1 | ? | 22µM* | 9% | ? | 3.5µM* | ?
CCOC(=O)c1ccc(S(=O)(=O)N2CCN(c3nc(-c4cccs4)nc4ccccc34)CC2)cc1 | . | . | -1% | . | . | .
O=C(Nc1ccc2ccccc2n1)Nc1ccccc1F | . | -5% | . | 68% | . | .
O=C(N/N=C/c1cc2c3c(c1O)CCCN3CCC2)c1ccccc1O | ? | -22% | 13% | -4% | 32µM* | -9%
O=S(=O)(c1ccccc1Br)N(Cc1ccccc1)Cc1ccco1 | . | -4% | 8% | ? | . | -3%
CCc1cccc2cc(C(O)CNC(C)(C)C)oc12 (centres undefined) | . | 1% | 6% | 19% | . | 10%
Nc1c(C(=O)Nc2ccc(Br)cc2)sc2nc(-c3ccco3)ccc12 | 1% | -21% | 3% | -14% | ? | -22%
SMILES | L3MBTL1 inh | BLM helicase inh | TDP1 inh | APE1 inh | KDM4E inh | RECQ1 inh
CCN1CCCc2cc(CN(CCN3CCOCC3)C(=S)Nc3ccc(OC)cc3)ccc21 | . | 0% | 3% | 6.3µM* | -22% | -6%
COC(=O)c1sc(-c2ccccc2)cc1NC(C)=O | 30% | -3% | 2% | -7% | ? | -2%
COc1ccc(/C=N/N=C2/NC(=O)CC(C(=O)O)S2)cc1 (centres undefined) | 5% | 1% | 3% | 5% | -4% | -5%
O=C(N/N=C/c1c(O)ccc2ccccc12)c1ccc(Br)o1 | . | -18% | ? | 15µM* | . | .
Cc1ccccc1OCC(=O)NCC(=O)OCC(=O)c1ccc(-c2ccccc2)cc1 | . | . | 1% | . | . | .
CCc1ccc(S(=O)(=O)/N=C2\C=C(Nc3cccc(C(=O)O)c3)C(=O)c3ccccc32)cc1 | . | 25µM* | . | 37% | . | .
O=C1N(Cc2ccccc2Cl)c2ccccc2C1(O)c1c[nH]c2ccccc12 (centres undefined) | . | -13% | 6% | . | . | .
NC(=O)C1CCN(c2nc(-c3ccccc3)cs2)CC1 | . | . | . | 2% | . | .
COc1ccc(CCNc2ncnc3onc(C)c23)c(OC)c1 | . | 2% | 3% | . | . | .
COCCN1CSC(=S)N(Cc2ccco2)C1 | 1% | -7% | 0% | -3% | -1% | -4%
O=C(NCc1ccccc1)n1cc(P(=S)(c2ccccc2)c2ccccc2)c2ccccc21 | . | . | 0% | . | . | .
CCC(=O)N1CCc2cc(Br)cc(S(=O)(=O)CCC(=O)N(C)c3cccc(C)c3)c21 | 28µM* | -2% | ? | -20% | . | .
Nc1nonc1C(=O)N/N=C/c1cc(Br)ccc1O | 1.4µM* | -6% | 2% | -1% | 3.5µM* | 14%
Cc1nc(C)c(C(=O)N/N=C/c2cc(Br)ccc2O)s1 | . | -3% | . | 7% | 22µM* | 7%
O=S1(=O)N=C(Oc2ccc3ccccc3c2)c2ccccc21 | . | . | 2% | . | . | .
Oc1ccc(N2CCN(c3ncnc4sc(-c5ccccc5)cc34)CC2)cc1 | ? | -3% | 9% | 3% | 16µM* | 14%
Cc1ccc(NS(=O)(=O)c2cc3c(cc2/C=C/c2ccccc2)NC(=O)CO3)cc1C | . | . | 0% | . | . | .
CCOc1ccc(NC2=C(OC)C(=O)c3ccccc3C2=O)cc1 | 25µM* | -15% | 12% | ? | 14µM* | 1%
Cc1ccc(Nc2nc(C#N)nc(NC3CCCC3)n2)cc1 | . | . | -3% | . | . | .
O=C(/C=C/c1ccc(Br)cc1)NC(=O)c1ccccc1O | -24% | -21% | -1% | -8% | -23% | -1%
COCc1cc(C)nc(OCC(=O)N/N=C/c2ccccc2O)c1C#N | -24% | -1% | 3% | 2% | 25µM* | i
O=C(/C=C/c1ccc(O)c(O)c1)NC(=O)c1ccccc1O | . | -4% | -5% | ? | 14µM* | -13%
O=C(CNC(=O)c1ccccc1)OC(Cc1ccccc1)C(=O)Nc1cc(C(F)(F)F)ccc1Cl (centres undefined) | . | . | -3% | . | . | .
CCOC(=O)C1CCN(C(=O)Cn2ncc3c4ccccc4n(Cc4ccccc4)c3c2=O)CC1 | . | -1% | -3% | . | . | .
O=C(/C=C/c1ccccc1)/C=C/c1ccccc1 | 0% | -13% | . | 10% | -4% | 14µM*
CCn1c(SCC(=O)c2ccc(O)c(O)c2)nnc1-c1ccccc1 | ? | -15% | -11% | ? | 13µM* | -22%
